Assay results as given in publication PMC7862700, “An all-to-all approach to the identification of sequence-specific readers for epigenetic DNA modifications on cytosine”.

How the values were obtained:
Test in all cases: DAPPL (digital affinity profiling via proximity ligation, sequencing); 10 mM Tris-HCl pH 7.5, 50 mM NaCl, 1 mM DTT, 4% glycerol, room temperature, 30 min; GST-TFs on glutathione beads, 16-mer random dsDNA library, 0.1% formaldehyde crosslink after washing; high values mean tight binding
Conditions in all cases: protein: recombinant; tags: N-terminal GST; dsDNA, one strand shown
FLI1 = target: T1, FLI1 (Homo sapiens, UniProt Q01543 1-452)
T1 sequence: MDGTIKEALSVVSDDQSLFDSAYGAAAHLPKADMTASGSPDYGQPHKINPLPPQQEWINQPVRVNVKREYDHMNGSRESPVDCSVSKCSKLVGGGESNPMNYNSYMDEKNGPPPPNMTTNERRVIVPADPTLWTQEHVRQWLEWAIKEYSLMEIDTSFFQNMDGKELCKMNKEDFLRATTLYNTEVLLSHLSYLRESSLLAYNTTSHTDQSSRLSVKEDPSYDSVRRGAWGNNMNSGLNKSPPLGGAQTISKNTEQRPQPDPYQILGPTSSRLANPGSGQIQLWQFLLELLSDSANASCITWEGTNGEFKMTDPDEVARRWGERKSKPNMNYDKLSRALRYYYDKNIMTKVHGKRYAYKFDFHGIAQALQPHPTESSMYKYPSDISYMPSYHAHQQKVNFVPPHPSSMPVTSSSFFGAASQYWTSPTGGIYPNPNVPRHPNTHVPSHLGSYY
Summary of the method: (§1)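 Human transcription factors were made in yeast as GST fusions, captured on glutathione beads and barcoded with DNA. With a tag-only sample included, the pool was incubated with 200 nmole of a random double-stranded 16-mer DNA library in Tris/NaCl/DTT/glycerol buffer at room temperature for 30 min, then crosslinked with 0.1% formaldehyde after washing, ligated by proximity, amplified and sequenced. For binding signal, each hexamer's read frequency for a factor is divided by its frequency for the tag-only sample.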

ELK1 = target: T2, ELK1 (Homo sapiens, UniProt P19419 1-428)
T2 sequence: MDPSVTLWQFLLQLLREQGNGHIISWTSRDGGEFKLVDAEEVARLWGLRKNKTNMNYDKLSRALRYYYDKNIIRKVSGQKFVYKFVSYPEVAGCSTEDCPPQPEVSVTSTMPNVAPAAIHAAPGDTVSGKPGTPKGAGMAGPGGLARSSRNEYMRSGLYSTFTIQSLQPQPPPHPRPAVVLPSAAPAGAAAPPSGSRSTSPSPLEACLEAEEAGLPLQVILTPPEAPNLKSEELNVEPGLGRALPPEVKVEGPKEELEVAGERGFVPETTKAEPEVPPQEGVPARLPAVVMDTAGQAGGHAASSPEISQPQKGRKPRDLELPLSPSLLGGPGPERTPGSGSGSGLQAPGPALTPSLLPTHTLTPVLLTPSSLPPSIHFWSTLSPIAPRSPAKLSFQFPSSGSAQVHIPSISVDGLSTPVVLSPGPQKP
Summary of the method: as §1

GABPA = target: T3, GABPA (Homo sapiens, UniProt Q06546 1-454)
T3 sequence: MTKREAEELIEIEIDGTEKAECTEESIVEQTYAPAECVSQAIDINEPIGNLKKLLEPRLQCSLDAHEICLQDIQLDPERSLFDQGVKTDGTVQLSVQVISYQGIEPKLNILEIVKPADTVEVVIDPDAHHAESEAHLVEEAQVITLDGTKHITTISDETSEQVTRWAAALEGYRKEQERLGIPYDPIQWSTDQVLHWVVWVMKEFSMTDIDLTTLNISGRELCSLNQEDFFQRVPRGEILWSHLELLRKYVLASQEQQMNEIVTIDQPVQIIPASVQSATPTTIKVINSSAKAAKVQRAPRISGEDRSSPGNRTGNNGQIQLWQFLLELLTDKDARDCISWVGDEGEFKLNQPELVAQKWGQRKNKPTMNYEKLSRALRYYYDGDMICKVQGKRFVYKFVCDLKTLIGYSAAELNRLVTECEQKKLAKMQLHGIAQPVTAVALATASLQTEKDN
Summary of the method: as §1

ERG = target: T4, ERG (Homo sapiens, UniProt P11308 1-479)
T4 sequence: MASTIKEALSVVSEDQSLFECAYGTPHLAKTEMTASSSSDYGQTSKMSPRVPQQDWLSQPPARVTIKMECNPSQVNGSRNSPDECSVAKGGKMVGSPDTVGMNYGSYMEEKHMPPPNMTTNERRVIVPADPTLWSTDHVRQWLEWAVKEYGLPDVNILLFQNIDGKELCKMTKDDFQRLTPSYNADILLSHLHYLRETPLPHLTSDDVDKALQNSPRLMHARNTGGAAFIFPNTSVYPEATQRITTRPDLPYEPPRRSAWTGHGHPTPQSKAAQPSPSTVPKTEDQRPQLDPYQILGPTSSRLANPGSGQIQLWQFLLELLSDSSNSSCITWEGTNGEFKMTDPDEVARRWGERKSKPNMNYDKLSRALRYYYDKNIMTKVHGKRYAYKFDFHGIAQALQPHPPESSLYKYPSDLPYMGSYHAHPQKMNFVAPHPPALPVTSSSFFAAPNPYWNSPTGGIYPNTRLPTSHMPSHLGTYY
Summary of the method: as §1

ELF1 = ELF1 (Homo sapiens, UniProt P32519 1-619)
Summary of the method: as §1

EHF = target: T5, EHF (Homo sapiens, UniProt Q9NZC4 1-300)
T5 sequence: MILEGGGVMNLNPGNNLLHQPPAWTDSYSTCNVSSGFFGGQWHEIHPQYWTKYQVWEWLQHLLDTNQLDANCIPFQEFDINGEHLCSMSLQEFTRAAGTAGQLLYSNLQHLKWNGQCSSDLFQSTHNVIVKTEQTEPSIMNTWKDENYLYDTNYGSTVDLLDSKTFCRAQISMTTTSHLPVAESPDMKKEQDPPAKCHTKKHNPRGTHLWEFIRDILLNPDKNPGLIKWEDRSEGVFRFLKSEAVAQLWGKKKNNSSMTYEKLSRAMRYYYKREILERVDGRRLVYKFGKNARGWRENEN
Summary of the method: as §1

SPI1 = SPI1 (Homo sapiens, UniProt P17947 1-270)
Summary of the method: as §1

SPIB = SPIB (Homo sapiens, UniProt Q01892 1-262)
Summary of the method: as §1

ELK3 = target: T6, ELK3 (Homo sapiens, UniProt P41970 1-407)
T6 sequence: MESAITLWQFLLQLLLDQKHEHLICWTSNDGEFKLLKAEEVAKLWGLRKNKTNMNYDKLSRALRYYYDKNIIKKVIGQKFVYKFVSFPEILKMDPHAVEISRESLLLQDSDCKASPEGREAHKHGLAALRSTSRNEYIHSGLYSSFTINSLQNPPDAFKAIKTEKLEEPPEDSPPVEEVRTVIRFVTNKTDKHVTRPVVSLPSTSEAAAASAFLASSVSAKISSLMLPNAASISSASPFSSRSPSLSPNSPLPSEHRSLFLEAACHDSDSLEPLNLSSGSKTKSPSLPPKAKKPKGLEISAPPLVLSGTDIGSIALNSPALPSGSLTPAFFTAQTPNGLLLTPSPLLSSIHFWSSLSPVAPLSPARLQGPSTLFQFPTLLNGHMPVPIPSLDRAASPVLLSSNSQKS
Summary of the method: as §1

Chain of SPIB (Q01892 whole entry): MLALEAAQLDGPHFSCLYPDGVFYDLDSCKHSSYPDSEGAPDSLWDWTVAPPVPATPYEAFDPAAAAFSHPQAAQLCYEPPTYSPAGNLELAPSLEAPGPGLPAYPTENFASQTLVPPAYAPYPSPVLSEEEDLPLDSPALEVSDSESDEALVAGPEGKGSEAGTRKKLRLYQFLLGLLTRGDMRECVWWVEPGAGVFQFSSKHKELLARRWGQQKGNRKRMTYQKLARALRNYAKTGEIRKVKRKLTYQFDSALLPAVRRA
Chain of ELF1 (P32519 whole entry): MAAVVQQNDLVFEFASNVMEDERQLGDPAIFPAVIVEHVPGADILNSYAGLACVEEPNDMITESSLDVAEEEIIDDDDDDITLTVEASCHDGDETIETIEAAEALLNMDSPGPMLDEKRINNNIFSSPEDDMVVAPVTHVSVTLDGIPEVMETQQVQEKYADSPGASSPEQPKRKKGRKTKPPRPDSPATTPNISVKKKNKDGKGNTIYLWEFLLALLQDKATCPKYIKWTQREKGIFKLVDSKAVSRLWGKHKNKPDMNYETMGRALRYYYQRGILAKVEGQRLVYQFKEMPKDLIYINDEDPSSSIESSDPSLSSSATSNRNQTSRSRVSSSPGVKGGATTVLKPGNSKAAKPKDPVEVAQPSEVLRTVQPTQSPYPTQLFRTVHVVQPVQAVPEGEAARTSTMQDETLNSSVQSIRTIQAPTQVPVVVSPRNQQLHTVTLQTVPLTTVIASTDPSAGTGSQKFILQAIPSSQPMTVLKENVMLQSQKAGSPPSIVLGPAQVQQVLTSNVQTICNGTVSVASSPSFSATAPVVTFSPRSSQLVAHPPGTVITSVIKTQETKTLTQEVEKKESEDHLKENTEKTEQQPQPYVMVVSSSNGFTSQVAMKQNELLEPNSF

Question: With TTATTT as the sequence, how does the binding signal (FLI1) read?
Answer: The binding signal was 1.4 fold enrichment (6-mer frequency, TF over GST control).

Question: And the binding signal (ELK1)?
Answer: Its binding signal is 1.42 fold enrichment (6-mer frequency, TF over GST control).

Question: And the binding signal (GABPA)?
Answer: The binding signal was 1.33 fold enrichment (6-mer frequency, TF over GST control).

Question: And the binding signal (ERG)?
Answer: Its binding signal is 1.44 fold enrichment (6-mer frequency, TF over GST control).

Question: And the binding signal (ELF1)?
Answer: Its binding signal is 1.3 fold enrichment (6-mer frequency, TF over GST control).

Question: What about the binding signal (EHF) of the same sequence?
Answer: Its binding signal is 1.35 fold enrichment (6-mer frequency, TF over GST control).

Question: What about the binding signal (SPI1) of the same sequence?
Answer: Its binding signal is 1.44 fold enrichment (6-mer frequency, TF over GST control).

Question: What about the binding signal (SPIB) of the same sequence?
Answer: The binding signal was 1.37 fold enrichment (6-mer frequency, TF over GST control).

Question: What about the binding signal (ELK3) of the same sequence?
Answer: Its binding signal is 1.33 fold enrichment (6-mer frequency, TF over GST control).
